Test results from PubChem BioAssay (EPA / NIEHS).
“And” between values parts separate entries of the source, which are not always exact repeats. Identical values can stand only once. Some structures have more than one record in an assay (separate samples or runs), and their calls can disagree. The source made the active and inactive calls. The calls were made as follows: active = hit-call score of the fitted dose curve at least 0.9, where 1 is the maximum; inactive = score below 0.9.

What follows are compounds tested on Monocyte Chemoattractant Protein-1 (MCP1), CCL2 (gene 6347) (assay: BSK_SAg_MCP1: BioMAP Diversity Plus: SAg Assay for Monocyte Chemoattractant Protein-1 (MCP1) Biomarker Activity (AID 2283090)). Conditions: primary human HUVEC with PBMC; actives raise or lower the signal.
Method in brief: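 Values derive from bidirectional fitting of ELISA-measured MCP1 against DMSO controls. Readings were taken 24 h after dosing human vascular endothelial cells co-cultured with peripheral blood mononuclear cells under superantigen stimulation.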
In the case of `CCOC(=O)C(O)(c1ccc(Cl)cc1)c1ccc(Cl)cc1`, the AC50 is reported as 35.2 µM (active).
With `O=C(NC(=O)c1cc(F)c(F)cc1Cl)Nc1cc(F)ccc1N1CCC(C(=O)O)CC1` the outcome was “inactive”.
For `CCC(=O)O[C@H]1CC[C@H]2[C@@H]3CCC4=CC(=O)CC[C@]4(C)[C@H]3CC[C@]12C`, the AC50 was 30.1 µM (active).
With `Cc1cc(O)ccc1Cl` the outcome was “inactive”.
`CCOCCOC(C)=O` was tested, and the outcome was “inactive”.
`N#Cc1ccc(N(CC(N)=O)CC(F)(F)F)cc1C(F)(F)F` was tested, and the outcome was “inactive”.
`O=NN(c1ccccc1)c1ccccc1` was tested, and the outcome was “inactive”.
In the case of `O=C(O)C(F)(F)C(F)(F)C(F)(F)C(F)(F)C(F)(F)C(F)(F)C(F)(F)C(F)(F)F`, the AC50 is reported as 47.6 µM (active) and the outcome is reported as “inactive”.
`C=CC(=O)NCNC(=O)C=C` was tested, and the outcome was “inactive”.
In the case of `Clc1ccc(Cl)cc1`, the outcome is reported as “inactive”.
With `Cc1ccccc1[N+](=O)[O-]` the outcome was “inactive”.
In the case of `CC(C)(c1ccccc1)c1ccc(O)cc1`, the AC50 is reported as 36.1 µM (active).
`CCCCCCCCOC(=O)c1ccccc1C(=O)OCCCCCCCC` was tested, and the outcome was “inactive”.
For `Oc1c(Cl)c(Cl)c(Cl)c(Cl)c1Cl`, the AC50 was 10.2 µM (active) and 33.6 µM (active).
For `CCSC(=O)N(CC)C1CCCCC1`, the outcome was “inactive”.
In the case of `O=C(O)C(F)(F)C(F)(F)C(F)(F)C(F)(F)C(F)(F)C(F)(F)C(F)(F)C(F)(F)C(F)(F)F`, the AC50 is reported as 30.6 µM (active) and 50.1 µM (active) and 49.7 µM (active).
`C1CC2OC2CC1C1CO1` (stereo unspecified) was tested, and the outcome was “inactive”.
`c1cc2ccc3cccc4ccc(c1)c2c34` was tested, and the outcome was “inactive”.
With `C[C@]12CCC(=O)C=C1CC[C@@H]1[C@@H]2CC[C@@]2(C)[C@H]1CC[C@]2(C)O` the outcome was “inactive”.
In the case of `Oc1ccc(Cl)cc1Cl`, the outcome is reported as “inactive”.
In the case of `CN(C)c1nc(=O)n(C2CCCCC2)c(=O)n1C`, the outcome is reported as “inactive”.
For `O=C(NC(=O)c1c(F)cccc1F)Nc1cc(Cl)c(OC(F)(F)C(F)F)c(Cl)c1`, the outcome was “inactive”.
For `CCCCCCOC(=O)c1ccccc1C(=O)OCCCCCC`, the outcome was “inactive”.
For `O=S(=O)(O)C(F)(F)C(F)(F)C(F)(F)C(F)(F)F`, the outcome was “inactive”.
`Cc1ccc(O)c(C)c1` was tested, and the outcome was “inactive”.
`CCCCCCCCCC[N+](C)(C)CCCCCCCCCC` was tested, and the AC50 was 3.45 µM (active).
`CC1=C2C[C@H]3[C@@H](CC=C4C[C@@H](O)CC[C@@]43C)[C@@H]2CC[C@]12O[C@@H]1C[C@H](C)CN[C@H]1[C@H]2C` was tested, and the outcome was “inactive”.
In the case of `c1ccc(-c2ccccc2)cc1`, the outcome is reported as “inactive”.
With `O=C(N[C@H]1CN2CCC1CC2)c1cc2ccoc2cn1` the outcome was “inactive”.
For `CN(C)CCO`, the outcome was “inactive”.
In the case of `ClC1=C(Cl)[C@]2(Cl)[C@@H]3[C@H]4C[C@H]([C@@H]5O[C@H]45)[C@@H]3[C@@]1(Cl)C2(Cl)Cl`, the outcome is reported as “inactive”.
`COc1ccc(O)c(C(C)(C)C)c1` was tested, and the outcome was “inactive”.

The compounds below were run on E-selectin (Homo sapiens) (UniProt P16581) (assay: BSK_SAg_Eselectin: BioMAP Diversity Plus: SAg Assay for Eselectin Biomarker Activity (AID 2283091)). Conditions: primary human HUVEC with PBMC; actives raise or lower the signal.
Sequence of E-selectin (Homo sapiens) (P16581 whole entry, looked up): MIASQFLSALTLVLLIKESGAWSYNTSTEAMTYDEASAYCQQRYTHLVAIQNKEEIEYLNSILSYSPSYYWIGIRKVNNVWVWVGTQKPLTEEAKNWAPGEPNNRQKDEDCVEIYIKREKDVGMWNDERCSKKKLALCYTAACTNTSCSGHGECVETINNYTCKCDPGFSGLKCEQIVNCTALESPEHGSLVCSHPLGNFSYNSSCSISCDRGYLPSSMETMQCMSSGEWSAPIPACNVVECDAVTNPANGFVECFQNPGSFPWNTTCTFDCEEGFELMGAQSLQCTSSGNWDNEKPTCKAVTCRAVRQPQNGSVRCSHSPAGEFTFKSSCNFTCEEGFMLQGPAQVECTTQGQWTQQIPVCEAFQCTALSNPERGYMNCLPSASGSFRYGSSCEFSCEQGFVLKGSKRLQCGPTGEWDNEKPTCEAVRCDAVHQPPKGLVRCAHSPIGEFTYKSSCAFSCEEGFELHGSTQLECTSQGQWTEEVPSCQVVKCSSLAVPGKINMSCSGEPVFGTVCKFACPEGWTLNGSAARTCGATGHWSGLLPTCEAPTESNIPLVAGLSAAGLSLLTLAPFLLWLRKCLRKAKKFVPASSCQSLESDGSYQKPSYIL
Method in brief: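 Co-culture: HUVEC + PBMC. Dose compound; 24 h. ELISA for E-selectin. Bidirectional fit vs DMSO.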
For `CCOC(=O)C(O)(c1ccc(Cl)cc1)c1ccc(Cl)cc1`, the AC50 was 31.7 µM (active).
`O=C(NC(=O)c1cc(F)c(F)cc1Cl)Nc1cc(F)ccc1N1CCC(C(=O)O)CC1` was tested, and the outcome was “inactive”.
For `CCC(=O)O[C@H]1CC[C@H]2[C@@H]3CCC4=CC(=O)CC[C@]4(C)[C@H]3CC[C@]12C`, the AC50 was 34.2 µM (active).
In the case of `Cc1cc(O)ccc1Cl`, the outcome is reported as “inactive”.
With `CCOCCOC(C)=O` the outcome was “inactive”.
In the case of `N#Cc1ccc(N(CC(N)=O)CC(F)(F)F)cc1C(F)(F)F`, the outcome is reported as “inactive”.
For `O=NN(c1ccccc1)c1ccccc1`, the outcome was “inactive”.
In the case of `O=C(O)C(F)(F)C(F)(F)C(F)(F)C(F)(F)C(F)(F)C(F)(F)C(F)(F)C(F)(F)F`, the outcome is reported as “inactive”.
For `C=CC(=O)NCNC(=O)C=C`, the outcome was “inactive”.
With `Clc1ccc(Cl)cc1` the outcome was “inactive”.
In the case of `Cc1ccccc1[N+](=O)[O-]`, the outcome is reported as “inactive”.
With `CC(C)(c1ccccc1)c1ccc(O)cc1` the AC50 was 33.5 µM (active).
`CCCCCCCCOC(=O)c1ccccc1C(=O)OCCCCCCCC` was tested, and the outcome was “inactive”.
With `Oc1c(Cl)c(Cl)c(Cl)c(Cl)c1Cl` the AC50 was 27.3 µM (active) and the outcome was “inactive”.
In the case of `CCSC(=O)N(CC)C1CCCCC1`, the outcome is reported as “inactive”.
In the case of `O=C(O)C(F)(F)C(F)(F)C(F)(F)C(F)(F)C(F)(F)C(F)(F)C(F)(F)C(F)(F)C(F)(F)F`, the AC50 is reported as 34.3 µM (active) and 54.9 µM (active) and 52.9 µM (active).
With `C1CC2OC2CC1C1CO1` (stereo unspecified) the outcome was “inactive”.
`c1cc2ccc3cccc4ccc(c1)c2c34` was tested, and the outcome was “inactive”.
With `C[C@]12CCC(=O)C=C1CC[C@@H]1[C@@H]2CC[C@@]2(C)[C@H]1CC[C@]2(C)O` the outcome was “inactive”.
For `Oc1ccc(Cl)cc1Cl`, the outcome was “inactive”.
With `CN(C)c1nc(=O)n(C2CCCCC2)c(=O)n1C` the outcome was “inactive”.
For `O=C(NC(=O)c1c(F)cccc1F)Nc1cc(Cl)c(OC(F)(F)C(F)F)c(Cl)c1`, the outcome was “inactive”.
With `CCCCCCOC(=O)c1ccccc1C(=O)OCCCCCC` the AC50 was 32.6 µM (active).
`O=S(=O)(O)C(F)(F)C(F)(F)C(F)(F)C(F)(F)F` was tested, and the outcome was “inactive”.
`Cc1ccc(O)c(C)c1` was tested, and the outcome was “inactive”.
For `CCCCCCCCCC[N+](C)(C)CCCCCCCCCC`, the AC50 was 2.19 µM (active).
`CC1=C2C[C@H]3[C@@H](CC=C4C[C@@H](O)CC[C@@]43C)[C@@H]2CC[C@]12O[C@@H]1C[C@H](C)CN[C@H]1[C@H]2C` was tested, and the outcome was “inactive”.
`c1ccc(-c2ccccc2)cc1` was tested, and the outcome was “inactive”.
For `O=C(N[C@H]1CN2CCC1CC2)c1cc2ccoc2cn1`, the outcome was “inactive”.
With `CN(C)CCO` the outcome was “inactive”.
In the case of `ClC1=C(Cl)[C@]2(Cl)[C@@H]3[C@H]4C[C@H]([C@@H]5O[C@H]45)[C@@H]3[C@@]1(Cl)C2(Cl)Cl`, the AC50 is reported as 5.87 µM (active).
For `COc1ccc(O)c(C(C)(C)C)c1`, the outcome was “inactive”.
